Results filed as inconclusive are left out. The source made the active and inactive calls. The call rests on the fitted dose curve; in most records, active means well fitted curve in the direction sought with a large enough effect in the repeat runs; inconclusive means weak or mixed curves; inactive means no such curve, though single readings can be large; an effect the other way counts as inactive or inconclusive.
How the values were obtained:
[1] = qHTS RealTime-Glo MT Cell Viability Assay in HepG2 cells - 24 hour (AID 1224867); further: nearly all actives have a fitted effect of over 50% in size
Summary of the method: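 Viability was tracked continuously by NanoLuc luminescence from prosubstrate reduced by living HepG2 cells, at successive time points over 40 h of compound exposure. Cells with reagent were preincubated 5 h at 37 °C before compound addition.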

[2] = A CellTox Green Cytotoxicity Assay to monitor cytotoxicity in HEK293 cells - 0 hour (AID 1224869); further: nearly all actives have a fitted effect of over 50% in size
Summary of the method: (§1)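 Nonlytic real-time cytotoxicity: HEK293 + CellTox Green reagent plated, 5 h preincubation, pintool compound addition (23 nL in DMSO), 37 C for 40 h, fluorescence measured at successive time points.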

[3] = qHTS RealTime-Glo MT Cell Viability Assay in HepG2 cells - 40 hour (AID 1224870); further: nearly all actives have a fitted effect of over 50% in size
Summary of the method: (§2)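 Real-time viability: cells seeded at 600 per well together with NanoLuc and cell-permeant prosubstrate, compounds added after 5 h incubation. Luminescence tracked at 0, 8, 16, 24, 32 and 40 h of exposure.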

[4] = A CellTox Green Cytotoxicity Assay to monitor cytotoxicity in HEK293 cells - 40 hour (AID 1224871); further: nearly all actives have a fitted effect of over 45% in size
Summary of the method: as §1

[5] = qHTS RealTime-Glo MT Cell Viability Assay in HEK293 cells - 16 hour (AID 1224872); further: top concentration of the series differs between compounds; nearly all actives have a fitted effect of over 50% in size
Summary of the method: (§3)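 Viability tracked continuously by luminescence as live cells reduce a prosubstrate for NanoLuc; HEK293 cells preincubated 5 h, compound-treated at 37 C, and read at 0, 8, 16, 24, 32 and 40 h.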

[6] = qHTS RealTime-Glo MT Cell Viability Assay in HepG2 cells - 8 hour (AID 1224873); further: nearly all actives have a fitted effect of over 55% in size
Summary of the method: as §2

[7] = qHTS RealTime-Glo MT Cell Viability Assay in HEK293 cells - 40 hour (AID 1224874); conditions: RealTime-Glo luminescence; max response: active compounds read low; further: nearly all actives have a fitted effect of over 50% in size
Summary of the method: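 Cells were seeded together with NanoLuc luciferase and a prosubstrate that viable cells reduce to a luciferase substrate. After a 5 h incubation at 37 C/5% CO2, compounds were added and luminescence was measured repeatedly during 40 h of treatment.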

[8] = A CellTox Green Cytotoxicity Assay to monitor cytotoxicity in HEK293 cells - 24 hour (AID 1224875); further: series mostly up to about 77 µM; nearly all actives have a fitted effect of over 45% in size
Summary of the method: as §1

[9] = A CellTox Green Cytotoxicity Assay to monitor cytotoxicity in HepG2 cells - 16 hour (AID 1224876); further: nearly all actives have a fitted effect of over 45% in size
Summary of the method: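 Read-out is fluorescence of a cyanine dye excluded from live cells that stains DNA of dead HepG2 cells, with signal proportional to cytotoxicity. Plates were read at 0, 8, 16, 24, 32 and 40 h after compound addition.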

[10] = qHTS RealTime-Glo MT Cell Viability Assay in HEK293 cells - 32 hour (AID 1224868)
Summary of the method: as §3
On the % scale 0 is the no-effect control and ±100 the full control effect.

CC(=O)c1ccc(OCC(=O)N2CCCCC2)cc1
inactive: outcome [1] | Potency [2] | outcome [3] | Potency [4] | Potency [5] | outcome [6] | max response [7] 1.3% | Potency [8] | Potency [9]

CC(C)c1ccccc1O
inactive: outcome [1] | Potency [10] | Potency [2] | Potency [4] | outcome [6] | max response [7] 12.5% | Potency [8] | Potency [9]

O=c1cc(O)c(Cl)c[nH]1
inactive: outcome [1] | Potency [10] | Potency [2] | Potency [4] | Potency [5] | outcome [6] | max response [7] 4.88% | Potency [8] | Potency [9]

C=C[Si](C)(C)O[Si](C)(C)C=C
inactive: outcome [1] | Potency [10] | Potency [2] | Potency [4] | Potency [5] | outcome [6] | max response [7] -1.44% | Potency [8] | Potency [9]

CCN(CC)C(=O)C1CN2CCc3cc(OC)c(OC)cc3C2CC1OC(C)=O (stereo not given)
inactive: outcome [1] | Potency [10] | Potency [2] | Potency [4] | Potency [5] | outcome [6] | max response [7] -4.78% | Potency [8] | Potency [9]

C=C(C)C(=O)OC1CC(C)CC(C)(C)C1 (stereo not given)
inactive: outcome [1] | Potency [2] | outcome [3] | Potency [4] | Potency [5] | outcome [6] | max response [7] 3.29% | Potency [8]

COc1cc2c3cc1Oc1cc(ccc1O)C[C@@H]1c4c(cc(OC)c(O)c4Oc4ccc(cc4)C[C@@H]3N(C)CC2)CC[N+]1(C)C
inactive: outcome [1] | Potency [2] | outcome [3] | Potency [4] | Potency [5] | outcome [6] | max response [7] 3.06% | Potency [8] | Potency [9]

NS(=O)(=O)c1ccc(Cl)c(S(N)(=O)=O)c1
inactive: outcome [1] | Potency [2] | outcome [3] | Potency [4] | Potency [5] | outcome [6] | max response [7] 13.4% | Potency [8] | Potency [9]

CCCCC(CC)C(=O)OC(C)C (stereo not given)
inactive: outcome [1] | Potency [10] | Potency [2] | Potency [4] | Potency [5] | max response [7] 3.8% | Potency [8] | Potency [9]

CCCCC(C)C(=O)O (stereo not given)
inactive: outcome [1] | Potency [10] | Potency [2] | Potency [4] | Potency [5] | max response [7] -5.74% | Potency [8]

COc1ccc(NS(=O)(=O)c2ccc(N)cc2)nn1
inactive: outcome [1] | Potency [10] | Potency [2] | Potency [4] | Potency [5] | outcome [6] | max response [7] 3.44% | Potency [8] | Potency [9]

C=CCOc1cc(Cl)ccc1C(=O)NCCN(CC)CC
inactive: outcome [1] | Potency [10] | Potency [2] | outcome [6] | max response [7] -13.3% | Potency [9]

O=C(O)/C=C/c1ccccc1
inactive: outcome [1] | Potency [10] | Potency [2] | Potency [4] | Potency [5] | outcome [6] | max response [7] -8.08% | Potency [8] | Potency [9]

COc1ccc(N=Nc2cc(C)c(N=Nc3ccc(S(=O)(=O)O)cc3)cc2OC)cc1
inactive: outcome [1] | Potency [2] | outcome [3] | Potency [4] | Potency [5] | outcome [6] | max response [7] -2.91% | Potency [8] | Potency [9]

CN(C)CCCNCCC#N
inactive: outcome [1] | Potency [2] | outcome [3] | Potency [4] | Potency [5] | outcome [6] | max response [7] 6.65% | Potency [8] | Potency [9]

Cc1nc([N+](=O)[O-])cn1-c1ccc([N+](=O)[O-])cc1
inactive: outcome [1] | Potency [10] | Potency [2] | Potency [4] | Potency [5] | outcome [6] | max response [7] 4.25% | Potency [8] | Potency [9]

CCCCCN(CCCOC)C(=O)C(CCC(=O)O)NC(=O)c1ccc(Cl)c(Cl)c1 (stereo not given)
inactive: outcome [1] | Potency [2] | outcome [3] | Potency [4] | Potency [5] | outcome [6] | max response [7] -0.0123% | Potency [8]

CC(C)SCc1ccco1
inactive: outcome [1] | Potency [2] | outcome [3] | Potency [4] | Potency [5] | outcome [6] | max response [7] 4.71% | Potency [8] | Potency [9]

CCc1nccnc1C
inactive: outcome [1] | Potency [10] | Potency [2] | Potency [4] | Potency [5] | outcome [6] | max response [7] 6.93% | Potency [8] | Potency [9]

CC(C)CCCCCCOC(=O)C1CCCCC1C(=O)OCCCCCCC(C)C (stereo not given)
inactive: outcome [1] | Potency [10] | Potency [2] | Potency [4] | Potency [5] | outcome [6] | max response [7] 14.8% | Potency [8] | Potency [9]

CC(C)COC(=O)COc1ccc(Cl)cc1Cl
inactive: outcome [1] | Potency [2] | Potency [4] | Potency [5] | max response [7] 6.46% | Potency [8] | Potency [9]

CCC(O)C(C)(C)C (stereo not given)
inactive: outcome [1] | Potency [2] | Potency [5] | outcome [6] | max response [7] 2.07% | Potency [9]

Nc1cc(Cl)cc(S(=O)(=O)O)c1O
inactive: outcome [1] | Potency [2] | outcome [3] | Potency [4] | Potency [5] | outcome [6] | max response [7] -4.63% | Potency [9]

CCCCC/C=C/CC(=O)OC
inactive: outcome [1] | Potency [2] | outcome [3] | Potency [4] | Potency [5] | outcome [6] | max response [7] -0.743% | Potency [8] | Potency [9]

CCCCCCCC/C=C\CCCCCCCC(=O)OC[C@@H](O)[C@H]1OC[C@H](O)[C@H]1O
inactive: outcome [1] | Potency [2] | outcome [3] | Potency [4] | Potency [5] | outcome [6] | max response [7] 7.57% | Potency [8] | Potency [9]

Source: PubChem BioAssay (Tox21)
